Results filed as inconclusive are left out. More than one record can exist for a structure, and the calls need not agree. Active and inactive are the calls of the source. Rule for the calls: active = hit-call score of the fitted dose curve at least 0.9, where 1 is the maximum; inconclusive = response in the unintended direction; inactive = score below 0.9.
Assay: TOX21_p53_BLA_p5_viability: Viability Assessment in the Tox21 HCT-116 p53 Agonism Beta-lactamase Assay, Phase 5 (AID 2283600)
From the text: TOX21_p53_BLA_p5 is a cell-based, single-readout assay that uses HCT116, a human intestinal cell line, […] in a 1536-well plate.TOX21_p53_BLA_p5_viability is an assay readout measuring cellular ATP content and detected with CellTiter-Glo Luciferase-coupled ATP quantitation.TOX21_p53_BLA_p5_viability used a type of viability reporter where loss-of-signal activity can be used to understand changes in the cell viability. Furthermore, this assay endpoint can be referred to as a secondary readout, because this assay has produced multiple assay endpoints where this one serves a viability function. To generalize the intended target to other relatable targets, this assay endpoint is annotated to the cell cycle intended target family, where the subfamily is cytotoxicity.
Thawing Method: Place 14 mL of pre-warmed thaw medium into a 15 mL of conical tub. Remove the vial of cells to be thawed from liquid nitrogen and thaw rapidly by placing at 37C in a water bath with gentle agitation for 1-2 minutes. Decontaminate the vial by wiping with 70% ethanol before opening in a biological safety cabinet. Transfer the vial contents drop-wise into 14 mL of thaw medium in a sterile 15-mL conical tub. Centrifuge cells at 900 rpm for 4 minutes and resuspend in thaw medium. Transfer contents to the T75 tissue culture flask containing Thaw Medium and place flask in a humidified 37C/5% CO2 incubator. Switch to growth medium at first passage.Propagation Method: Aspirate medium, rinse once in DPBS, add 0.25% Trypsin/EDTA and swirl to coat the cell evenly. Add an equal volume of Growth Medium to inactivate Trypsin after 2-3 minutes incubation at 37C. Centrifuge cells at 900 rpm for 4 minutes and resuspend in growth medium. Cell should be passage or fed at least twice a week.Assay Protocol: Harvest cells from culture in growth medium and resuspend in assay medium. 2.2 Dispense 4000 cells/5 uL/well into 1536-well black/clear bottom plates using a Multidrop dispenser. After the cells were incubated at 37C for 5 hours, 23 nL of compounds dissolved in DMSO were transferred to the assay plate by a PinTool resulting in a 217-fold dilution. Incubate the plates for 16 hours at 37C, 5% CO2. Add 1 uL of 6X LiveBLAzer FRET B/G (CCF4-AM) Substrate Mixture to each well using a BioRAPTR dispenser and incubate the plates at room temperature for 2 hours. Measure fluorescence intensity at 460 and 530 nm emission and 405 nm excitation by an Envision detector. Data is expressed as the ratio of 460nm/530nm emissions. Add 4 uL of Cell-titer Glo to each well using BioRAPTR and incubate the plates at room temperature for […]. For cell viability readout that measures cytotoxicity, 4 ul/well of CellTiter-Glo reagent was added into the assay plates using a Flying Reagent Dispenser. After 30 min incubation at room temperature, the luminescence intensity in the plates was measured using a ViewLux plate reader.
With `BrCBr` the outcome was “inactive”.
In the case of `CC1CCCC1.[C-]#[O+].[C-]#[O+].[C-]#[O+].[Mn]`, the outcome is reported as “inactive”.
For `CC(=O)OC1CN2CCC1CC2` (stereo not given), the outcome was “inactive”.
With `CCCOC(=O)c1ccccc1C(=O)OCCC` the outcome was “inactive”.
In the case of `CCN(CC)C(=O)[C@@H]1C=C2c3cccc4[nH]cc(c34)C[C@H]2N(C)C1`, the outcome is reported as “inactive”.
In the case of `ClCC1CO1` (stereo not given), the outcome is reported as “inactive”.
With `Brc1c(Br)c(Br)c(Br)c(Br)c1Br` the outcome was “inactive”.
With `O=Cc1ccccc1` the outcome was “inactive”.
For `CCC(C)(S(=O)(=O)CC)S(=O)(=O)CC`, the outcome was “inactive”.
In the case of `COc1ccc2c(C(=O)c3ccc(Cl)cc3)c(C)n(CC(=O)O)c2c1`, the outcome is reported as “inactive”.
With `ClC(Br)Br` the outcome was “inactive”.
For `CC=C(CC)C(=O)NC(N)=O`, the outcome was “inactive”.
In the case of `Cc1nnc2n1-c1sc(Br)cc1C(c1ccccc1Cl)=NC2`, the outcome is reported as “inactive”.
In the case of `CCN(CC)C(=O)N[C@@H]1C=C2c3cccc4[nH]cc(c34)C[C@@H]2N(C)C1`, the outcome is reported as “inactive”.
In the case of `O=[N+]([O-])O.O=[N+]([O-])O.[Cd]`, the outcome is reported as “inactive”.
With `CCOP(=O)(O)OCC` (tested in a mixture with another compound) the AC50 was 85.2 µM (active) and the outcome was “inactive”.
In the case of `N#Cc1cccc(C#N)c1`, the outcome is reported as “inactive”.
For `O=[N+]([O-])[O-].[Tl+]`, the outcome was “inactive”.
In the case of `CC[C@H]1C[C@H]2[C@@H]3CCC4=CC(=O)CC[C@@H]4[C@H]3CC[C@]2(C)[C@H]1O`, the outcome is reported as “inactive”.
In the case of `C=CCOC(C)=O`, the outcome is reported as “inactive”.
With `C=C(Cl)CCl` the outcome was “inactive”.
For `Nc1cc(Cl)ccc1Cl`, the outcome was “inactive”.
With `CCC(=O)O[C@@](Cc1ccccc1)(c1ccccc1)[C@@H](C)CN(C)C` the outcome was “inactive”.
In the case of `COC(C)(C)C`, the outcome is reported as “inactive”.
With `N#Cc1cc(I)c(O)c(I)c1` the outcome was “inactive”.
In the case of `[O]=[Cd]`, the outcome is reported as “inactive”.
In the case of `Oc1cc(Cl)c(Cl)c(Cl)c1`, the outcome is reported as “inactive”.
For `ClCc1ccccc1`, the outcome was “inactive”.
In the case of `CC(C)C[C@H]1C(=O)N2CCC[C@H]2[C@]2(O)O[C@](NC(=O)[C@@H]3C[C@@H]4c5cccc6[nH]cc(c56)C[C@H]4N(C)C3)(C(C)C)C(=O)N12`, the outcome is reported as “inactive”.
For `CC(C)NC(C)C`, the outcome was “inactive”.
With `c1ccc2c(c1)CCCC2` the outcome was “inactive”.
For `COC(COC(N)=O)C1=C(N2CC2)C(=O)C(C)=C(N2CC2)C1=O` (stereo not given), the AC50 was 36.3 µM (active).
With `NC(=S)C(N)=S` the outcome was “inactive”.
In the case of `C[C@]12CCC(=O)C[C@@H]1CC[C@@H]1[C@@H]2CC[C@@]2(C)[C@H]1CC[C@]2(C)O`, the outcome is reported as “inactive”.
In the case of `C[C@@H]1[C@@H]2Cc3ccc(O)cc3[C@@]1(C)CCN2CC1CC1`, the outcome is reported as “inactive”.
In the case of `C=C(C#N)CCC#N`, the outcome is reported as “inactive”.
In the case of `CCCCCCCCCCCCCCCCCC(=O)O`, the outcome is reported as “inactive”.
With `ClC1=C(Cl)C2(Cl)C(CBr)CC1(Cl)C2(Cl)Cl` (stereo not given) the AC50 was 36.3 µM (active) and the outcome was “inactive”.

From PubChem BioAssay (EPA / NIEHS)
